Data as given in the supplement of paper PMC12297408.
Structures can show the parent of a compound that is named as a salt. The whole screen tested about 1,300 compounds, of which about 40 (3%) showed activity. Many of the other results were omitted from the sample, so actives are more common in it than they were. Values without a mark were called inactive.

Tested on: Plasmodium falciparum NF54/iGP1_RE9H ulg8 stage V gametocytes
Assay: gametocyte viability (luciferase signal relative to DMSO control) (% of DMSO control); higher = less gametocytocidal activity, active = 50 or less
Settings: exposure time: 72 h
How it was run: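 Compounds from 10 mM DMSO stocks were spotted at nanolitre scale into 96-well plates, and day-12 stage V NF54/iGP1_RE9Hulg8 gametocytes (~2.5% gametocytemia, 3% hematocrit; medium with 0.5% Albumax II) were added to reach 10 µM or 1 µM, one well per concentration. The plates were kept at 37 °C for 72 h. Luminescence was then read on an IVIS Lumina II after mixing 90 µl of culture with 10 µl D-luciferin (30 mg/ml). Viability values are relative to the plate's mean DMSO vehicle signal.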

With `CC(C)(S)[C@@H](N)C(=O)O` [Penicillamine] the gametocyte viability (concentration: 1 µM) was 92.4 and the gametocyte viability (concentration: 10 µM) was 93.1.
`O=C1OC(CN2CCOCC2)CN1/N=C/c1ccc([N+](=O)[O-])o1` (stereo not drawn) [Furaltadone hydrochloride] showed a gametocyte viability (concentration: 1 µM) of 89.7 and a gametocyte viability (concentration: 10 µM) of 93.4.
`CC(C)(Sc1cc(C(C)(C)C)c(O)c(C(C)(C)C)c1)Sc1cc(C(C)(C)C)c(O)c(C(C)(C)C)c1` [Probucol] showed a gametocyte viability (concentration: 1 µM) of 84.2 and a gametocyte viability (concentration: 10 µM) of 85.2.
In the case of `C=C1C[C@H]2[C@@H]3C=C(C)C4=CC(=O)CC[C@]4(C)[C@H]3CC[C@]2(C)[C@@]1(OC(C)=O)C(C)=O` [Melengestrol acetate], the gametocyte viability (concentration: 1 µM) is reported as 85.4 and the gametocyte viability (concentration: 10 µM) is reported as 87.2.
`CCCCCCCCCCCCCCCC[N+](C)(C)CCN(Cc1ccc(OC)cc1)c1ncccn1` [Thonzonium bromide] was tested, and the gametocyte viability (concentration: 1 µM) was 77 and the gametocyte viability (concentration: 10 µM) was 1.76 (active).
`C#C[C@]1(O)CC[C@H]2[C@@H]3CCC4=CCCC[C@@H]4[C@H]3CC[C@@]21C` [Lynestrenol] gave a gametocyte viability (concentration: 1 µM) of 86 and a gametocyte viability (concentration: 10 µM) of 89.2.
`C[C@@H](O)[C@H]1C(=O)N2C(C(=O)O)=C(SCCNC=N)C[C@H]12` [Imipenem] was tested, and the gametocyte viability (concentration: 1 µM) was 88.8 and the gametocyte viability (concentration: 10 µM) was 87.5.
`OCCN(CCO)c1nc(N2CCCCC2)c2nc(N(CCO)CCO)nc(N3CCCCC3)c2n1` [Dipyridamole] was tested, and the gametocyte viability (concentration: 1 µM) was 64.1 and the gametocyte viability (concentration: 10 µM) was 41.1 (active).
With `CNC1(C)C2CCC(C2)C1(C)C` (configuration not stated) [Mecamylamine hydrochloride] the gametocyte viability (concentration: 1 µM) was 93.8 and the gametocyte viability (concentration: 10 µM) was 94.3.
`Oc1c(Cl)cc(Cl)c2cccnc12` [Chloroxine] gave a gametocyte viability (concentration: 1 µM) of 83.4 and a gametocyte viability (concentration: 10 µM) of 84.2.
In the case of `C#C[C@]1(O)CC[C@H]2[C@@H]3CCC4=C(CCC(=O)C4)[C@H]3CC[C@@]21C` [Norethynodrel], the gametocyte viability (concentration: 1 µM) is reported as 83.2 and the gametocyte viability (concentration: 10 µM) is reported as 68.7.
`N=C(N)NC(=N)NCCc1ccccc1` [Phenformin hydrochloride] gave a gametocyte viability (concentration: 1 µM) of 83.8 and a gametocyte viability (concentration: 10 µM) of 83.6.
`NCCc1cc[nH]n1` [Betazole hydrochloride] showed a gametocyte viability (concentration: 1 µM) of 94.2 and a gametocyte viability (concentration: 10 µM) of 94.2.
With `O=C1CC2(CCCC2)CC(=O)N1CCCCN1CCN(c2ncccn2)CC1` [Buspirone hydrochloride] the gametocyte viability (concentration: 1 µM) was 83.9 and the gametocyte viability (concentration: 10 µM) was 65.7.
`Clc1ccc(Nc2nnc(Cc3ccncc3)c3ccccc23)cc1` [Vatalanib] gave a gametocyte viability (concentration: 1 µM) of 89.2 and a gametocyte viability (concentration: 10 µM) of 69.1.
With `COc1ccccc1N1CCN(CC(O)COc2cccc3ccccc23)CC1` (configuration not stated) [Naftopidil dihydrochloride] the gametocyte viability (concentration: 1 µM) was 90.8 and the gametocyte viability (concentration: 10 µM) was 83.2.
In the case of `C=C1c2c(Cl)ccc(O)c2C(O)=C2C(=O)[C@]3(O)C(O)=C(C(N)=O)C(=O)[C@@H](N(C)C)[C@@H]3[C@@H](O)[C@H]12.O=C(O)c1cc(S(=O)(=O)O)ccc1O` [Meclocycline sulfosalicylate], the gametocyte viability (concentration: 1 µM) is reported as 80.9 and the gametocyte viability (concentration: 10 µM) is reported as 83.5.
In the case of `CC(=O)OC[C@H]1O[C@@H]([S-])[C@H](OC(C)=O)[C@@H](OC(C)=O)[C@@H]1OC(C)=O.CCP(CC)CC.[Au+]` [Auranofin], the gametocyte viability (concentration: 1 µM) is reported as 82.6 and the gametocyte viability (concentration: 10 µM) is reported as 3.03 (active).
`COc1cc2ncnc(Nc3ccc(F)c(Cl)c3)c2cc1OCCCN1CCOCC1` [Gefitinib] showed a gametocyte viability (concentration: 1 µM) of 95.8 and a gametocyte viability (concentration: 10 µM) of 85.9.
For `COc1cccc(OC)c1C(=O)N[C@@H]1C(=O)N2[C@@H]1SC(C)(C)[C@@H]2C(=O)O` [Methicillin sodium], the gametocyte viability (concentration: 1 µM) was 83.4 and the gametocyte viability (concentration: 10 µM) was 83.1.
`CO[C@@]1(NC(=O)Cc2cccs2)C(=O)N2C(C(=O)O)=C(COC(N)=O)CS[C@@H]21` [Cefoxitin sodium salt] showed a gametocyte viability (concentration: 1 µM) of 85.9 and a gametocyte viability (concentration: 10 µM) of 81.1.
With `CC1=C(/C=C/C(C)=C/C=C/C(C)=C/C(=O)O)C(C)(C)CCC1` [Retinoic acid] the gametocyte viability (concentration: 1 µM) was 82.1 and the gametocyte viability (concentration: 10 µM) was 64.
`CN(C)CCN(Cc1ccc(Cl)cc1)c1ccccn1` [Chloropyramine hydrochloride] gave a gametocyte viability (concentration: 1 µM) of 87.4 and a gametocyte viability (concentration: 10 µM) of 90.3.
`CCOC(=O)C1=C[C@]2(CC)CCCN3CCc4c(n1c1ccccc41)[C@@H]32` [Vinpocetine] gave a gametocyte viability (concentration: 1 µM) of 86.2 and a gametocyte viability (concentration: 10 µM) of 87.6.
`COc1ccc(CCN(C)CCCC(C#N)(c2ccc(OC)c(OC)c2)C(C)C)cc1OC` (configuration not stated) [Verapamil hydrochloride] was tested, and the gametocyte viability (concentration: 1 µM) was 91.8 and the gametocyte viability (concentration: 10 µM) was 99.3.
For `N=c1nc(N2CCCCC2)cc(N)n1O` [Minoxidil], the gametocyte viability (concentration: 1 µM) was 102 and the gametocyte viability (concentration: 10 µM) was 96.
